Screening data deposited in PubChem BioAssay by National Center for Advancing Translational Sciences (NCATS).
A selection: hits, their analogues and other compounds. The true share with any hit is near 2.8%.
POLI inh – qHTS for Inhibitors of Polymerase Iota. DNA polymerase iota (Homo sapiens), Q9UNA4. Pol iota fluorescent replication assay, 10 min. Potency, µM (titrated, usually from 115 µM), hits mostly inhibitors. 1% of 390,000 active. AID 588590, 2011
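Pol iota at 10 nM preincubated 15 min with compounds at room temperature; reaction started with fluorescent substrate, 50 nM final. Fluorescence read kinetically at 0 and 10 min; buffer-only wells as negative control.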
Pol eta inh – qHTS for Inhibitors of Polymerase Eta. DNA polymerase eta (Homo sapiens), Q9Y253. recombinant Pol eta, fluorescent DNA replication assay. Potency, µM (titrated, usually from 114 µM), most hits filed as inhibitors. 1.2% of 390,000 active
Target sequence (Q9Y253 whole entry, looked up): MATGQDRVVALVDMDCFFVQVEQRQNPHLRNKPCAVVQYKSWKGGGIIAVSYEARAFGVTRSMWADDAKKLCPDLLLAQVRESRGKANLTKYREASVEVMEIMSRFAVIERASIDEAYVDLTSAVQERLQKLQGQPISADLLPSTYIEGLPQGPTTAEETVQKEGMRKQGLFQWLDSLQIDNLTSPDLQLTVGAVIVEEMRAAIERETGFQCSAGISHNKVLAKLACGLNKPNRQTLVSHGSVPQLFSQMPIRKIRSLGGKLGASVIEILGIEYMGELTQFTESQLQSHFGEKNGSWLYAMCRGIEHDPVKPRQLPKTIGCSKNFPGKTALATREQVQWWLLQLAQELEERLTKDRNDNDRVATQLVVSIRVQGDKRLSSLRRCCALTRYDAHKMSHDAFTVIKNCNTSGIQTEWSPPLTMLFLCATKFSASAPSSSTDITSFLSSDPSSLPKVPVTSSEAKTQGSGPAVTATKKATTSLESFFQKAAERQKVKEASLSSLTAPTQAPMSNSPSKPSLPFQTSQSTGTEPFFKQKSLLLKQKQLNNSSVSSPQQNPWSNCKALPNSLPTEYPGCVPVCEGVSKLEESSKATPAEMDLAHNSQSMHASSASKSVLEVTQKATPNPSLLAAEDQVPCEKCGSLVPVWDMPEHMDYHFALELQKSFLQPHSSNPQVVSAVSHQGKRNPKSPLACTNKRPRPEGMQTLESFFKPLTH
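Pol eta at 10 nM preincubated with compounds 15 min at room temperature; reaction started with fluorescent substrate (50 nM final) and read kinetically at 0 and 10 min.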
PI5P4K alpha inh – qHTS for Inhibitors of phosphatidylinositol 5-phosphate 4-kinase (PI5P4K). Phosphatidylinositol 5-phosphate 4-kinase type-2 alpha (Homo sapiens), P48426. PI5P4Kalpha enzyme, ADP-Glo luminescence, 60 min; active compounds read low. max response, %. 1.2% of 330,000 active. AID 652105, 2013; active = max response of -50% or lower; inconclusive = between -30% and -50%; inactive = -30% or higher; note: value at the top dose of about 77 µM
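qHTS, 1536-well: enzyme/substrate mix, compound by pin tool, 5 microM ATP final; RT 60 min; ADP-Glo reagents 1 (45 min) then 2 (30 min); luminescence.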
Pol kappa inh – qHTS for Inhibitors of Polymerase Kappa. DNA polymerase kappa (Homo sapiens), Q9UBT6. purified Pol kappa, fluorescent DNA synthesis assay, 10 min. Potency, µM (highest dose often 107 µM), hits mostly inhibitors. 0.53% of 400,000 active
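Pol kappa 10 nM + cpd, 15 min RT; start w/ substrate 50 nM final; fluorescence kinetic read, 0 and 10 min. Neg ctrl: buffer, no enzyme.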
PI4K2A block – qHTS for small molecular inhibitors of PI4K2A; Phosphatidylinositol 4-kinase type 2-alpha (Homo sapiens), Q9BTU6; AID 1346378, 2018; 0.13% of 420,000 active; purified PI4K2A, ADP-Glo luminescence, 1 h; active compounds read low; activity change, negative = inhibition, % at 76.9 µM; in the data active = activity change below about -50%; inconclusive = mostly about -30% to -49%
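Compounds are screened against recombinant PI4K2A using PI as substrate and ATP, the latter dispensed at 300 microM. Reactions run one hour at ambient temperature before ADP-Glo detection; full inhibition defined by wells lacking enzyme.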
Pol beta inh – qHTS Assay for Inhibitors of DNA Polymerase Beta; Potency, µM (top dose mostly 114 µM), actives largely listed as inhibitors; P06746; Pol beta primer extension/strand displacement, fluorescence kinetic; 1.3% of 340,000 active; AID 485314, 2010
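Enzyme-only controls used 10 nM Pol beta; buffer lacking enzyme served as negative control. Compound preincubated 15 min, then 50 nM substrate added; 0 and 10 min reads at room temperature.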
Each line names hits and unclear results; the compound was inactive in the other large screens. Unless noted, calls come from the whole dose curve; as a rule, active = well fitted inhibition curve with a large enough effect; inconclusive = small, poorly fitted or top-dose-only effect, or another doubt; inactive = no such curve, though single readings can be large or run the other way.

COc1ccc(-c2n[nH]c(=S)o2)c(OC)c1	PI5P4K alpha inh -85.7
COc1cc2nc(CCNCc3ccccc3)nc(NC3CCN(C)CC3)c2cc1OC	none (no result: Pol eta inh, PI5P4K alpha inh, PI4K2A block, Pol beta inh)
COc1ccc(CCNS(=O)(=O)c2cc(-c3cc(C)no3)ccc2OC)cc1OC	none (no result: PI5P4K alpha inh)
CCOc1cc(/C=N/Nc2nnc(C)n2N)ccc1O	POLI inh 8.9µM
CCOC(=O)C1CCN(c2ncnc3c2cnn3-c2ccc(OC)cc2)CC1	Pol beta inh 50.1µM (no result: PI5P4K alpha inh)
O=C(c1cc(-c2cccc(Cl)c2)on1)N1CCCCCC1	none
CCN(CC)c1cc(C)c(/C=C/c2ccnc3ccccc23)cc1C	none (no result: Pol eta inh, PI5P4K alpha inh, PI4K2A block, Pol beta inh)
COc1ccc2cc(OCC(=O)NNC(=O)Nc3ccc(F)cc3)ccc2c1	POLI inh inconclusive
CCCCCn1c(N)c(-c2nc3ccccc3o2)c2c([N+](=O)[O-])nn(CC)c(=O)c21	Pol eta inh inconclusive, Pol beta inh 2µM
CCCOc1ccc(C(C)=O)cc1CSCCC#N	none
N#CC(Cc1ccc(O)c(O)c1)C(=O)N1CCc2ccccc21 (stereo not drawn)	POLI inh inconclusive, Pol eta inh 7.94µM, Pol beta inh inconclusive (no result: PI5P4K alpha inh, Pol kappa inh, PI4K2A block)
COc1[nH]c(/N=C/c2ccccc2)c(C#N)c1C#N	POLI inh 79µM, PI5P4K alpha inh inconclusive, Pol kappa inh inconclusive, Pol beta inh 89µM
Cc1ccc(NC(=O)Nc2cnc3ccccc3c2)cc1	Pol beta inh 20µM
Cn1cccc1CC(=O)N/N=C/c1cccc2ccccc12	none
Cc1ccc2nc3c(cc(S(=O)(=O)c4ccccc4)c(=N)n3Cc3ccco3)c(=O)n2c1	Pol beta inh 7.94µM
COc1ccc2nc(N3C(=O)C(O)=C(C(=O)c4ccco4)C3c3ccccc3OC)sc2c1 (stereo not drawn)	none
O=C(Nc1nc(-c2cccs2)cs1)c1ccc([N+](=O)[O-])o1	POLI inh inconclusive, Pol eta inh 79µM, PI5P4K alpha inh inconclusive (no result: Pol beta inh)
COc1ccc(NC(=O)CSc2nc3n[nH]c(C)c3c(=N)n2-c2ccc(Cl)c(C)c2)cc1OC	Pol eta inh 50µM, Pol beta inh 3.5µM
O=C(C[n+]1ccc(CCSc2ccc(F)cc2)cc1)c1ccccc1	PI5P4K alpha inh -53.1
Clc1ccc(Sc2ccc(/C=N/n3cnnc3)o2)cc1	none
COc1ccc(CNc2ccccc2C(=O)NCc2ccccc2)cc1COc1ccc(NC(C)=O)cc1	none (no result: Pol eta inh, PI5P4K alpha inh, PI4K2A block, Pol beta inh)
COc1ccc(OCC(=O)Nc2cc(NC(=O)COc3ccc(OC)cc3)cc(C(=O)O)c2)cc1	POLI inh inconclusive
Cn1c(N)c(C(=O)COC(=O)C2Cc3ccccc3CN2S(C)(=O)=O)c(=O)n(C)c1=O (stereo not drawn)	Pol eta inh 12.6µM, PI5P4K alpha inh -60.6 (no result: POLI inh, Pol kappa inh, Pol beta inh)
O=C(N/N=C/c1cc([N+](=O)[O-])ccc1O)c1ccc(COc2ccc3c(c2)CCC3)o1	PI5P4K alpha inh -56
c1coc(CNc2nc(-c3cccs3)cs2)c1	Pol beta inh 20µM
CCOC(=O)c1cc2c(=O)n3ccccc3nc2n(Cc2ccco2)c1=NC(=O)c1cccc(OC)c1	none
